Bioassay records deposited in PubChem by several laboratories.
PostGolgi ctrl: growth inhibition of yeast control strain, primary screen, counter-screen for post-Golgi transport modulator project. efflux-deficient yeast background strain, growth absorbance A615, 16 h. inhibition, % at 10 µM. 5% of 98,000 active. AID 738, 2007
CYP2C19 activ: human CYP2C19 activators, primary screen, biochemical, luminescence; 96,000 tested, under 10 active; recombinant CYP2C19, luciferin-H EGE luminescence; stronger effect = higher value; 0 = fully inhibited enzyme, 1 = untreated enzyme; activation factor at 5 µM; Cytochrome P450 2C19 (Homo sapiens), P33261;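 active = activation factor of at least 2 at 5 µM in the primary screen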
Target sequence (P33261 whole entry, looked up): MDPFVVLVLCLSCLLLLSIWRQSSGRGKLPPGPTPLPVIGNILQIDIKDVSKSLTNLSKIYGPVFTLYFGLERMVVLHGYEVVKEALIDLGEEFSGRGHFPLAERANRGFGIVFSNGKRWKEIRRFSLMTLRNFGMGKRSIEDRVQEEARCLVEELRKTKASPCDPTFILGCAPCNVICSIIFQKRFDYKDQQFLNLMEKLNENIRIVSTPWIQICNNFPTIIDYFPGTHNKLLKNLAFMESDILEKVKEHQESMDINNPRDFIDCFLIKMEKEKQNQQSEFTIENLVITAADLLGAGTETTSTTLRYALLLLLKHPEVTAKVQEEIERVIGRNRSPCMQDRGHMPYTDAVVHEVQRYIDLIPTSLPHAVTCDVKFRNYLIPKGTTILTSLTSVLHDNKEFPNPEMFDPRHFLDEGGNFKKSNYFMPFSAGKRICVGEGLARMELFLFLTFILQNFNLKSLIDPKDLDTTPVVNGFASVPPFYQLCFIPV
PostGolgi yeast: phenotypic screen on post-Golgi transport, primary screen; AID 739, 2007; 0.9% of 98,000 active; inhibition, % at 10 µM; post-Golgi transport phenotypic cell assay;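 note: yeast cells grown in 1536-well plates; yeast grown about 18 h at 30C before absorbance read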
CYP2C19 inhib: blockers of cytochrome P450 2C19 activity – biochemical, luminescence, ADME assay, primary screen | CYP2C19 Supersomes, luciferin-H EGE luminescence, 30 min | inhibition, % at 5 µM | 21% of 96,000 active;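 active = CYP2C19 inhibition above a set limit at 5 µM in the primary screen, cut at about 50% in these data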
CYP2C9 inhib: blockers of cytochrome P450 2C9 activity – biochemical, luminescence, ADME assay, primary screen. CYP2C9 Supersomes, luciferin-H conversion. inhibition, % at 5 µM. 20% of 96,000 active. AID 777, 2007;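 active = blocking of liver enzyme CYP2C9 beyond about 50% at 5 µM, limit read from the data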
CYP2C9 act: human CYP2C9 activators, primary screen, biochemical, luminescence; recombinant CYP2C9, luciferin-H conversion; stronger effect = higher value; factor 1 = untreated enzyme, 0 = blocked; Cytochrome P450 2C9 (Homo sapiens), P11712; activation factor at 5 µM; 1.4% of 96,000 active;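 active = activation factor of 2 or more for CYP2C9 at a 5 µM dose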
Each line names hits and unclear results; the compound was inactive in the other large screens. Sampled rows, rich in hits. Any-hit rate of the full collection: about 32%. Cut-off read from the data, not from the text of the source, unless noted: active = inhibition above about 30%; inactive = the rest.

O=C(NC1(C(F)(F)F)NC(=O)N(Cc2cccnc2)C1=O)c1ccncc1 (stereo unspecified)	CYP2C9 inhib 60.3
CCOC(=O)C1=C(CC)Nc2ccccc2N=C1NC(=O)c1cc(S(=O)(=O)N(C)C)ccc1Cl	CYP2C9 inhib 68
Cc1ccc(S(=O)(=O)N2CCSC2c2ccco2)cc1 (stereo unspecified)	CYP2C19 inhib 96
CC1CCN(C(=O)c2ccc(NC(=O)C3CCCO3)cc2)CC1 (stereo unspecified)	none
CCS(=O)(=O)N1CCN(c2ccccn2)CC1	none
CC(OC1=CC(=O)CCC1)C(=O)c1ccccc1 (stereo unspecified)	none
CCOc1ccccc1OCC(=O)O	none
COc1cccc(C2CC(c3cccs3)=NN2C(=S)Nc2ccccc2)c1OC (stereo unspecified)	none
Cc1nc(SCC(=O)Nc2ccnc3ccccc23)n[nH]1	none
Cc1ccc(C(=O)CSc2nc(C)cc(=O)[nH]2)cc1	none
CCOC(=O)C1CCCN(C(=O)c2sc3nc(-c4ccccc4)cn3c2C)C1 (stereo unspecified)	CYP2C19 inhib 59.1, CYP2C9 inhib 56.0 (no result: PostGolgi ctrl, PostGolgi yeast)
CCOc1ccc(OCC)c(NC(=O)CCn2c(=O)oc3ccccc32)c1	none
O=C(Nc1cccc2ccccc12)C12CC3CC(C1)CC(n1cnc([N+](=O)[O-])n1)(C3)C2	none
CC(C)(C)NC(=O)C(c1ccco1)N(C(=O)Cn1nnc(-c2ccc(F)cc2)n1)c1ccccc1F (stereo unspecified)	PostGolgi ctrl 79.2, PostGolgi yeast 76.3
CCN(CC)CCCN1C(=O)c2oc3ccccc3c(=O)c2C1c1cccs1 (stereo unspecified)	none
Cc1ccc(C2c3c(oc4cc(C)c(C)cc4c3=O)C(=O)N2CCCN2CCOCC2)cc1 (stereo unspecified)	none (no result: PostGolgi ctrl, PostGolgi yeast)
Cc1ccc2[nH]cc(C(=O)CN3CCN(c4ccccn4)CC3)c2c1	CYP2C19 inhib 87.0, CYP2C9 inhib 83.7
Cc1conc1NC(c1cccs1)c1ccc2cccnc2c1O (stereo unspecified)	none
O=C(Nc1cc2c(cc1Br)OCCO2)c1cccs1	CYP2C19 inhib 57.2
CC(C)n1c(Nc2ccccc2)nc2ccccc21	none
N#C/C(=C\c1cc(Cl)ccc1O)C(=O)NC1CCCCC1	CYP2C9 inhib 61
O=C(c1ccccc1)c1ccc(OCC(O)CN2CCCCC2)cc1 (stereo unspecified)	none
Cc1nc2ccccc2c2oc(C(=O)N3CCc4ccccc4C3)cc12	PostGolgi ctrl 35
COc1cccc(CNC(=O)C2CCN(S(=O)(=O)c3cnc[nH]3)CC2)c1	CYP2C9 inhib 76
Cc1ccc(Nc2nc(N)nc(CN3CCN(Cc4ccc5c(c4)OCO5)CC3)n2)cc1	CYP2C19 inhib 51.5
CCOC(=O)N1CCN(C(=O)Cc2ccc(Cl)cc2)CC1	CYP2C19 inhib 54.0, CYP2C9 inhib 64.4
CCC(Oc1ccccc1)C(=O)N1CCN(c2ccccn2)CC1 (stereo unspecified)	CYP2C19 inhib 79, CYP2C9 inhib 85
COc1ccc(C(=O)NCC(=O)NCC2COc3ccccc3O2)cc1 (stereo unspecified)	none
CCOC(=O)c1c(NC(=O)CSc2n[nH]c(-c3ccco3)n2)sc(C)c1C	CYP2C9 inhib 88
O=C(NCc1ccc(Cl)cc1Cl)C(=O)N1CCCCC1	CYP2C9 act 3.8
COC1(OC)N=C(N)C2(C#N)C(c3cccc(Oc4ccccc4)c3)C12C#N (stereo unspecified)	CYP2C19 inhib 59.3, CYP2C9 inhib 55.6
N#CC(c1ccc(F)cc1)c1ccc(C(=O)c2ccc(F)cc2)cc1 (stereo unspecified)	CYP2C9 inhib 77.0
CC(C)[C@H](N)c1nnc(SC/C=C/c2ccccc2)o1	CYP2C19 inhib 82.5
O=C(Nc1nnc(CCN2CCCCC2)s1)C1CCCCC1	none
O=C(N/N=C/c1cccc([N+](=O)[O-])c1)c1ccc2nc[nH]c2c1	CYP2C9 inhib 50.8
Cc1ccc(C(=O)OCC(=O)Nc2cc(F)ccc2F)cc1NC(=O)c1ccco1	none
Nn1c(SCC(=O)N2CCOCC2)nnc1-c1ccc(Cl)cc1Cl	none
COc1ccc(N(C(=O)Nc2ccc(Cl)cc2)C2=NCCC2)cc1	CYP2C9 inhib 53.9
O=C(O)CCC(=O)c1ccc2c(c1)OCCO2	none
COc1ccc(OCC(=O)NC(=S)N2CCCc3ccccc32)cc1	CYP2C19 inhib 64
CC1CCc2sc(C(=O)NCc3ccc(F)cc3)cc2C1 (stereo unspecified)	none
Cc1c(Cl)cccc1-n1c(SCC(=O)NCc2cccs2)nnc1-c1ccncc1	CYP2C19 inhib 97, CYP2C9 inhib 77
CCn1c(NC(=O)c2cccs2)c(-c2cccs2)c(=O)c2ccccc21	CYP2C9 inhib 93.4
CCS(=O)(=O)Nc1ccc(-c2nnc(SCC(=O)c3ccc(NC(C)=O)c(OC)c3)o2)cc1	none
CC1(c2ccccc2)NC(=S)N2C1NC(=S)N2c1ccccc1 (stereo unspecified)	CYP2C19 inhib 70.0
COc1ccc(Cl)cc1NC(=O)c1cnc2sccn2c1=O	CYP2C9 act 2.1
Cc1cc(N2CCOCC2)c2c(N)c(C)cc(C)c2n1	none
O=C(O)c1cc(S(=O)(=O)N2CCOCC2)c(Sc2ccccn2)cc1Sc1ccccn1	none
CCOC(=O)c1c(C)nc2sc3c(=O)n(-c4ccc(C(C)=O)cc4)nnc3c2c1-c1ccc(OC)cc1	CYP2C19 inhib 59
O=C(CSc1nnc(-c2ccccc2)n1Cc1ccco1)Nc1ccc(S(=O)(=O)N2CCCC2)cc1	none
N#Cc1cccc(NC(=O)COc2ccc(-n3ccnc3)cc2)c1	CYP2C19 inhib 100.0, CYP2C9 inhib 98.6
NCCCCCc1nnc(SCC(=O)Nc2cccc(Cl)c2)o1	CYP2C9 inhib 56.6
CCOC(=O)c1cn(CC)c2cc(N3CCOCC3)c(F)cc2c1=O	none (no result: CYP2C19 activ, CYP2C19 inhib, CYP2C9 inhib, CYP2C9 act)
O=C(CSCc1c(Cl)cccc1Cl)Nc1ccc2c(c1)OCO2	CYP2C9 inhib 75
Cc1nc2nc(SCC(=O)NCc3ccco3)nn2c(C)c1Cc1c(F)cccc1Cl	CYP2C9 inhib 88
N[C@@H](Cc1ccccc1)c1nnc(SCc2ccccc2F)o1	none (no result: CYP2C19 activ, CYP2C19 inhib, CYP2C9 inhib, CYP2C9 act)
COc1c(C)cccc1C(=O)Nc1ccc(CN2CCOCC2)cc1	none
Cc1csc(NC(=O)CSc2nnc(C)n2Cc2ccco2)n1	none
COc1ccc(C)cc1NC(=O)CN1CCN(S(=O)(=O)c2ccc(Br)cc2)CC1	PostGolgi ctrl 46
CCSc1nc(C)cc(C)c1S(=O)(=O)c1ccccc1C	PostGolgi ctrl 31
